These results are taken from PubChem BioAssay AID1949 (Southern Research Institute, 2009).

About 1,600 (1.6%) of roughly 100,000 compounds were called active. Not shown: some 3% with an inconclusive outcome. These entries were drawn from the full list. Unmarked numbers belong to inactive results. No rule for the calls is given here.

The nature of the assay: Confirmatory growth inhibition assay against Mycobacterium tuberculosis H37Rv, potency (AID 1949).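 As to inhibition: bacteria grown 7 days with compound before Alamar blue readout; 0% = untreated bacteria wells and 100% = bacteria with saturating antibiotic.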 The conditions noted are these: M. tuberculosis H37Rv growth inhibition; stronger effect = higher value, concentration not given here.
As a reminder, the inhibition is the share of the control response that was lost under treatment. `O=C(Nc1nc(-c2ccc(F)cc2)cs1)c1cccc2ccccc12`: the inhibition is 32.4%.

Turning to `CCn1c(/C=C/c2ccco2)nc2ccccc21`, the inhibition entry is “inactive”.

For the compound `COc1ccc(OC)c(N(CC(=O)Nc2ccccc2SC)S(=O)(=O)c2ccccc2)c1`, the inhibition is 13.5%.

Turning to `Cc1ccc(NS(=O)(=O)c2ccc(NS(=O)(=O)c3c(C)cc(C)cc3C)cc2)cc1`, the inhibition entry was “inactive”.

`COc1ccc(NC(=O)c2c(NC(=O)c3ccccc3F)sc3c2CCC3)cc1`: the inhibition entry is “inactive”.

Turning to `CCOC(=O)c1ccc(Oc2nc(NCc3ccccc3)nc(N(C)C)n2)cc1`, the inhibition entry was “inactive”.

In the case of `COC(=O)CSc1nc(C23CC4CC(CC(C4)C2)C3)cc(C(F)(F)F)c1C#N`, the inhibition was 1.01%.

As to `CCn1c(CC(=O)Nc2cccc(OC)c2)nnc1SCC(=O)c1ccc(Br)cc1`, the inhibition entry was “inactive”.

With `Cc1cccc(NC(=O)c2sc3cccc(Cl)c3c2Cl)c1`, the inhibition result is “inactive”.

Take `C=CCN(CC=C)CC(O)Cn1c(C)c(C)c2ccccc21` (stereo not drawn): the inhibition entry is “inactive”.

Consider `CCOC(=O)c1cc(-c2ccccc2)sc1NC(=O)c1ccccc1Br`, for which the inhibition entry was “inactive”.

On to `O=C(Nc1c(C(=O)N2CCCCCC2)cnn1-c1ccccc1Cl)c1ccccc1Cl`, for which the inhibition entry was “inactive”.

Regarding `CCCc1ccc(C(C)NC(=O)c2ccc(C)s2)cc1` (stereo not drawn), the inhibition entry was “inactive”.

Consider `O=C(NCCc1ccccc1)Nc1cccc2ccccc12`, for which the inhibition result was “inactive”.

For `COCCNCCCCOc1ccc(C)cc1[N+](=O)[O-]`, the inhibition result was “inactive”.

`Cc1ccc(NC(=O)CCc2ccc(S(=O)(=O)NCCc3ccccc3)cc2)cc1C`: the inhibition entry is “inactive”.

In the case of `CCOC(=O)N1CCN(C(=O)c2ccc(I)cc2)CC1`, the inhibition entry is “inactive”.

In the case of `CC1=C(C(=O)Nc2ccccc2)C(c2ccc(I)cc2)NC(=O)N1` (stereo not drawn), the inhibition result was “inactive”.

As to `CCOc1cc(CNC(CC)CO)c(Cl)cc1OCC(N)=O` (stereo not drawn), the inhibition result is “inactive”.

As to `OCCNc1nc2ccccc2n1-c1ccccc1`, the inhibition was 1.48%.

Regarding `O=C(CCCn1c(=S)[nH]c2ccccc2c1=O)N1CC=C(c2ccccc2)CC1`, the inhibition entry is “inactive”.

Regarding `Cc1ccc(C(=O)Nc2ccc(C(=O)NCCCC(=O)O)cc2)o1`, the inhibition is 4.21%.

With `CS(=O)(=O)N(CC(=O)Nc1ccccc1Cl)c1cccc([N+](=O)[O-])c1`, the inhibition result was “inactive”.

As to `O=C1c2ccccc2C(=O)N1c1nnc(Sc2ccc([N+](=O)[O-])c3cccnc23)s1`, the inhibition entry was “inactive”.

For `OC(c1ccccc1)c1nc2ccccc2n1Cc1cccc(Cl)c1` (stereo not drawn), the inhibition result is “inactive”.

On to `CC(C)c1ccccc1NC(=O)COc1ccc(-c2ccccc2)cc1`, for which the inhibition result was “inactive”.

For the compound `COC(=O)C1C(=O)OC(C)(C)C2CCC(C)CC12` (stereo not drawn), the inhibition entry is “inactive”.

Consider `COc1ccc(N2C(=O)CC(N3CCN(CC(=O)NC(C)C)CC3)C2=O)cc1` (stereo not drawn), for which the inhibition entry is “inactive”.

As for `CCOC(=O)N1CCN(C(=O)COc2cccc(C)c2C)CC1`, the inhibition entry is “inactive”.

Regarding `Cc1c(Cl)cccc1N1CC(O)=C(c2nc3ccccc3s2)C1=N`, the inhibition is 3.11%.

Consider `COC(=O)c1noc(-c2ccc(F)cc2)n1`, for which the inhibition entry is “inactive”.

Take `O=S(=O)(NCCC1=CCCCC1)c1ccccc1`: the inhibition result is “inactive”.

In the case of `O=C1OCCC1Sc1nnc(-c2ccc(Br)cc2)o1` (stereo not drawn), the inhibition result was “inactive”.

Consider `CC(=O)Nc1ccc(NC(=O)C(C)Oc2ccc(Cl)c(C)c2)cc1` (stereo not drawn), for which the inhibition result was “inactive”.

As for `CCOc1ccccc1OCCOCCNCc1ccccc1`, the inhibition result was “inactive”.

In the case of `CCN(C(=O)c1ccccc1Br)c1ccccc1C`, the inhibition is 8.56%.

For the compound `Fc1c(F)c(F)c(Cn2ccc(NC(=S)Nc3ccccc3C(F)(F)F)n2)c(F)c1F`, the inhibition entry was “inactive”.

As for `Cc1nc(SCc2cccc(C(=O)O)c2)nc2c1CCCC2`, the inhibition result was “inactive”.

On to `O=C(O)c1ccccc1-c1nc(-c2ccccc2F)no1`, for which the inhibition result is “inactive”.

As for `S=C(NCc1ccccc1)Nc1c(Cl)cccc1Cl`, the inhibition entry was “inactive”.

As for `CC1(C)CC(=O)CC(C)(C)N1OC(=O)c1ccncc1`, the inhibition result was “inactive”.

For the compound `CCOC(=O)c1ccc(NC(=O)CSc2nnc(-c3ccccc3Cl)n2CC)cc1`, the inhibition entry was “inactive”.

For the compound `CCOc1cc(C)c(S(=O)(=O)NCc2cccnc2)cc1C`, the inhibition result is “inactive”.

`COc1cc(S(=O)(=O)NC2CCCCC2)ccc1Cl`: the inhibition entry was “inactive”.

Take `CCOC(=O)c1ccc(COC(=O)c2ccc(C=O)cc2)cc1`: the inhibition was 2.19%.

For `CCn1c(CNC(=O)c2cccs2)nnc1SCC(=O)Nc1ccc(Br)cc1F`, the inhibition result was “inactive”.

Take `CCc1cccc(C)c1NC(=O)CN(c1cccc(Br)c1)S(C)(=O)=O`: the inhibition result was “inactive”.

Regarding `CC(C)CNC(=O)c1ccccc1NC(=O)CCSc1ccccc1`, the inhibition result is “inactive”.

As to `O=C1C2C3C=CC(C3)C2C(=O)N1CCC(=O)N1c2ccccc2Sc2ccccc21` (stereo not drawn), the inhibition result is “inactive”.

With `COc1cccc2cc(-c3nnc(SCC(=O)Nc4cccc(SC)c4)n3C)oc12`, the inhibition was 1.86%.

For the compound `CCOc1ccc(N(CC(N)=O)S(=O)(=O)c2ccc(OC)c(OC)c2)cc1`, the inhibition result was “inactive”.

Regarding `COC(=O)c1ccc(NC(=O)CN(Cc2ccccc2)S(C)(=O)=O)cc1`, the inhibition result is “inactive”.

`O=S(=O)(c1cccc(S(=O)(=O)N2CCCC2)c1)N1CCCC1`: the inhibition entry is “inactive”.

As for `COc1ccc([N+](=O)[O-])cc1NC(=O)C1CC(=O)N=C(N)S1` (stereo not drawn), the inhibition is 0.16%.

On to `COc1ccc(N(CC(=O)Nc2ccc(F)cc2F)S(=O)(=O)c2ccc(C)c([N+](=O)[O-])c2)cc1`, for which the inhibition result is “inactive”.

Take `O=S(=O)(c1ccccc1)c1ccc(COc2cccc3cccnc23)cc1`: the inhibition was 1.33%.

Regarding `COc1ccc(CNC2C3CC4CC(C3)CC2C4)cc1` (stereo not drawn), the inhibition entry was “inactive”.

For `COC(=O)c1ccc(SC2CCCCC2)c([N+](=O)[O-])c1`, the inhibition entry is “inactive”.

`C=CCn1c(COc2ccc(C)cc2OCC)nnc1SCC(=O)Nc1cc(C(F)(F)F)ccc1Cl`: the inhibition was 1.26%.

In the case of `COc1ccccc1CNC(=S)Nc1ccc(OC)c(OC)c1`, the inhibition result is “inactive”.

Take `Cc1cccc2c(N=NC(=O)c3cccnc3)c(O)[nH]c12`: the inhibition entry is “inactive”.

Take `CC(Sc1ccc(Cl)cc1)C(=O)Nc1ccccc1C(=O)O` (stereo not drawn): the inhibition result is “inactive”.

As for `COc1ccccc1OCCCSc1nc2sc(C)c(C)c2c(=O)n1-c1ccccc1`, the inhibition result was “inactive”.

For the compound `Cc1cc(C)c(C#N)c(SCC(=O)Nc2sc3c(c2C#N)CCC3)n1`, the inhibition result is “inactive”.

On to `O=C(NCCSC1CCCCC1)c1ccc(-c2ccccc2)cc1`, for which the inhibition result is “inactive”.

As to `CSc1nc(C)c(Oc2ccccc2)c(=O)n1C`, the inhibition was 8.91%.

As for `CSc1ccc(-c2nnn(CC(=O)Nc3ccc4c(c3)OCO4)n2)cc1`, the inhibition result was “inactive”.

In the case of `COc1cc(/C=C2/SC(=O)N(CC(=O)O)C2=O)cc(OC)c1OC`, the inhibition entry is “inactive”.

As for `CS(=O)(=O)N(CC(=O)NC1CCCCCC1)c1ccccc1F`, the inhibition result was “inactive”.

For the compound `CCn1c(SCC(=O)Nc2ccc3c(c2)OCO3)nnc1-c1ccccc1`, the inhibition is 4.1%.

As for `CN(c1cccc(NC(=O)c2ccccc2N(Cc2ccccc2)S(=O)(=O)c2ccccc2)c1)S(C)(=O)=O`, the inhibition result was “inactive”.

On to `Cc1ccc(F)cc1NC(=O)CSc1ccc(Br)cc1`, for which the inhibition is 36%.

As to `O=C(Oc1ccc2c3c(c(=O)oc2c1)CCC3)c1cccc(Cl)c1`, the inhibition result is “inactive”.

As for `Cc1ccc(-c2csc(NC(=O)CSc3ccc(Br)cc3)n2)cc1`, the inhibition result was “inactive”.

Turning to `C=CCOc1ccc(C2C(C(=O)c3cccs3)=C(O)C(=O)N2CCN(CC)CC)cc1OC` (stereo not drawn), the inhibition result is “inactive”.

Consider `CC(=O)C(C)n1c(=O)oc2ccc(Cl)cc21` (stereo not drawn), for which the inhibition is 0.0633%.

For the compound `Cc1cccc2c1N(C)C(=O)C2(O)CC(=O)c1ccco1` (stereo not drawn), the inhibition result was “inactive”.

`Cc1ccc(NC(=O)COc2ccc3c(C)c(Cc4ccccc4)c(=O)oc3c2C)cc1`: the inhibition entry was “inactive”.

On to `CCCCOc1ccc(C2C(C(=O)c3ccco3)=C(O)C(=O)N2CCOC)cc1OC` (stereo not drawn), for which the inhibition result was “inactive”.

`CCC(C)n1[nH]c(=O)c2c1NC(=O)CSC2c1ccc(Cl)cc1Cl` (stereo not drawn): the inhibition was 2.1%.

Turning to `Cc1ccc(S(=O)(=O)N(C)CC(=O)NCCCc2ccccc2)cc1`, the inhibition result is “inactive”.

Regarding `Cc1ccc(OCCCCCNCCO)cc1C`, the inhibition entry is “inactive”.

For the compound `CC(=O)Nc1ccc(S(=O)(=O)Nc2ccc(Cc3ccncc3)cc2)cc1`, the inhibition entry was “inactive”.

For the compound `COc1cc(OC)cc(C(=O)Nc2ccc(C(F)(F)F)cc2)c1`, the inhibition entry is “inactive”.

`CSc1cccc(NC(=O)CCSc2ccc(Cl)cc2)c1`: the inhibition result was “inactive”.

Take `N#Cc1ccc(Oc2ccc(NC(=O)C3CC=CCC3C(=O)O)cc2)cc1` (stereo not drawn): the inhibition entry is “inactive”.

As for `CN(C(=O)CN1C(=O)c2ccccc2C1=O)C1CCCCC1`, the inhibition entry is “inactive”.

For the compound `COc1ccc(OCCN(C)Cc2ccccc2)cc1`, the inhibition entry is “inactive”.

As for `Cc1cc(S(=O)(=O)N2CCOCC2)ccc1F`, the inhibition result was “inactive”.

Consider `COc1ccc(Cl)cc1S(=O)(=O)Nc1ccccc1C`, for which the inhibition was 4.41%.

In the case of `CCN(CC)C(=O)c1ccc(NC(=O)c2ccccc2I)cc1`, the inhibition entry is “inactive”.

In the case of `Cc1cc(=O)oc2cc(Oc3nnnn3-c3ccccc3)ccc12`, the inhibition entry was “inactive”.

Take `CCOc1ccc(NC(=O)Nc2ccc(C)cc2Br)cc1`: the inhibition entry was “inactive”.
